Shown are actives, neighbours in structure and some others; about 7.8% of the full set was active somewhere.
Vaccinia Venus = vaccinia inhibition (Venus reporter). Potency, µM (titrated, usually from 36.5 µM), inactives show at the highest dose activity change, negative = inhibition, actives largely listed as inhibitors. Vaccinia virus Venus reporter expression, fluorescence. hit rate 0.46% among 330,000; calls by dose curve; tested in A549 cells; also: potency is read from the fitted curve at half-maximal effect; nearly all actives have a fitted effect of over 30% in size
HCMV antiviral = inhibitors of human cytomegalovirus; HFF cells, HCMV-luciferase reporter, 72 h; stronger effect = lower value; activity change, negative = inhibition, % at 57.5 µM; hit rate 4.5% among 410,000; AID 1259415; in the data active = activity change below about -60%; inconclusive = no clear call, values can overlap the other calls; inactive = above about -39%
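Screen run at 2 compound doses on HFFs infected with reporter HCMV, MOI 1 PFU/cell. Luciferase activity from cell lysates at 72 h post infection gave inhibition relative to buffer-only and Salinomycin wells.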
VACV mCherry inh = inhibitors of vaccinia virus infection (mCherry reporter signal); Vaccinia virus mCherry reporter infection, fluorescence; Potency, µM (highest dose often 36.5 µM), without a hit: top-dose activity change, negative = inhibition, hits mostly inhibitors; hit rate 0.63% among 310,000; calls by dose curve; tested in A549 cells; also: potency is read from the fitted curve at half-maximal effect; nearly all actives have a fitted effect of over 35% in size
LASV entry inh = inhibitors of Lassa virus binding or cell entry; Lassa virus pseudotype entry inhibition, cell reporter; Potency, µM (highest dose often 37.9 µM), without a hit: at the top dose activity change, negative = inhibition, hits mostly inhibitors; hit rate 1.2% among 300,000; AID 540256; calls by dose curve; tested in HEK293 cells; also: potency is read from the fitted curve at half-maximal effect; nearly all actives have a fitted effect of over 50% in size
Marburg entry inh = inhibitors of Marburg virus binding or cell entry | Marburg virus pseudotyped entry inhibition, cell reporter | hit rate 1.8% among 300,000 | Potency, µM (series often up to 37.8 µM), inactives show top-dose activity change, negative = inhibition, actives largely listed as inhibitors | AID 540276; calls by dose curve; tested in HEK293 cells; also: potency is read from the fitted curve at half-maximal effect
HCV inhibitor = inhibitors of hepatitis C virus infection | AID 651820 | hit rate 3.4% among 340,000 | Potency, µM (doses to about 41.8 µM), without a hit: at the top dose activity change, negative = inhibition, actives largely listed as inhibitors | Huh7.5.1 HCVcc-Cre infection, luciferase reporter, 44 h; active = well fitted inhibition curve with a large enough effect; inconclusive = small, poorly fitted or top-dose-only effect, or another doubt; inactive = no such curve, though single readings can be large or run the other way; also: potency is read from the fitted curve at half-maximal effect
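After 44 h co-culture of compound, cells and HCVcc-Cre (~0.5 moi), substrate is added for 15 min at room temperature and luciferase measured over 15 sec. Cells were seeded at 1,000/well and pre-cultured 4 h.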
Starred values were filed as active, the others as inactive; i = inactive; ? = inconclusive; . = no result shown; [ ] = dose if it differs, or a comment. % is scaled to controls: 0 for no effect and ±100 for the full control effect.

SMILES	Vaccinia Venus	HCMV antiviral	VACV mCherry inh	LASV entry inh	Marburg entry inh	HCV inhibitor
CC(CNC(=O)Cn1c(-c2cccs2)cc2ccccc21)c1ccccc1 (stereo not given)	-6%	0	-19%	-6%[46.1 µM]	.	.
O=C(Nc1ccc(S(=O)(=O)NCc2cccnc2)cc1)c1ccccc1Cl	-24%	?	-2%	-22%	?	8.9µM*
CC(C(=O)c1ccccc1)[n+]1ccc(Cl)c2ccc(Cl)cc21 (stereo not given)	-6%	.	30%	.	.	.
CC(=O)N1CCc2cc(S(=O)(=O)NC(CC(C)C)C(=O)NCCc3ccc(C)cc3)ccc21 (stereo not given)	8%	7	-1%	-12%[46.1 µM]	-4%[46.1 µM]	.
Cn1cccc1/C=N/N1CCN(Cc2ccccc2Cl)CC1	-24%	7	-16%	20%[46.1 µM]	23%[46.1 µM]	0.32µM*
O=C1c2cnc3nc(SCc4cccc(Cl)c4)nn3c2CC2c3ccccc3CCN12 (stereo not given)	.	-25	.	-20%	-16%	11µM*
O=[N+]([O-])c1ccc(NC(=S)NCCc2ccc(F)cc2)cc1	?	-98*	?	?	?	?
O=C(CSc1n[nH]c(-c2ccc(S(=O)(=O)NC3CCCCC3)cc2)n1)N1CCCC1	-15%	-61*	-4%	?	-26%	-22%
CC1CCCN(c2ncnc3c2cnn3-c2ccccc2)C1 (stereo not given)	-15%	?	-3%	.	.	-11%
CCCCSc1nnc2n(-c3ccc(OC)cc3)c(=O)c3c4c(sc3n12)COC(C(C)C)C4 (stereo not given)	-22%	29	-16%	-4%[46.1 µM]	0%[46.1 µM]	.
CC1C/C(=C/c2ccco2)C(=O)/C(=C/c2ccco2)C1 (stereo not given)	.	.	.	-4%	?	1%[0.335 µM]
COc1cccc(NC(=S)/C(=C(\[O-])c2cc(C)n(-c3ccccc3F)c2C)[n+]2ccc(N(C)C)cc2)c1	.	-95*	.	.	.	?
C#CCOCCOCCOCCNc1nc(N2CCN(C(=O)CCCCCCCCCCNC(=O)Cn3cc(C[C@@H](C)O)nn3)CC2)nc(N2CCN(C(=O)CCCCCCCCCCNC(=O)[C@H](CO)n3cc(CCCSC)nn3)CC2)n1	?	-85*	i	.	.	13%
COc1cc(C(=O)NCC(c2cccs2)N(C)C)cc(Cl)c1OC(C)C (stereo not given)	-24%	-61*	i	?	-38%	?
CCN(CC)c1ccc(NC(=O)C(Cc2ccccc2)NS(=O)(=O)c2ccc(Br)s2)c(C)c1 (stereo not given)	-7%	-10	-8%	1%[46.1 µM]	13%[46.1 µM]	.
C=CCNc1nc(N2CCCC2)nc2ccccc12	-13%	-37	.	-6%	?	16µM*
COc1ccc(CCNc2ncnc3c2cnn3-c2ccc(C)c(Cl)c2)cc1	2%	-10	-8%	1%[46.1 µM]	.	.
O=C(Nc1cc(S(=O)(=O)N2CCCCC2)ccc1O)c1ccccc1NS(=O)(=O)c1ccc(F)cc1	-3%	5	-7%	?	-18%[46.1 µM]	18%
C=CS(=O)(=O)N(Cc1ccc(Cl)c(Cl)c1)C[C@@H](O)CO	0.05µM*	.	0.28µM*	?	.	14µM*
C=CCOc1c(Cl)cc(CNCCCN2CCOCC2)cc1OC	-6%	-10	-3%	13%[46.1 µM]	10µM*	?
CC(C)c1ccc(/C=N/n2c(COc3ccccc3)n[nH]c2=S)cc1	-6%	27	i	1.6µM*	?	19%
CC(C)OC(=O)c1cc(NC(=O)c2nn(C)cc2Br)cc(C(=O)OC(C)C)c1	-3%	12	-13%	5.2µM*	?	?
CC(=O)N1CCSc2ccc(S(=O)(=O)NCCc3ccc(Cl)cc3)cc21	-2%[7.34 µM]	-60*	-18%[7.34 µM]	.	.	11µM*
CC12CC[C@H]3[C@@H](CCC4(O)C[C@H](O)CCC34/C=N/NC(=O)c3ccccc3Cl)C1(O)CCC2C1=CC(=O)OC1 (stereo not given in full)	.	-32	.	.	.	8%
Nc1ncnc2c1ncn2C1OC(CO)C(O)C1N (stereo not given)	-3%	-6	0%	.	.	6%
SMILES	Vaccinia Venus	HCMV antiviral	VACV mCherry inh	LASV entry inh	Marburg entry inh	HCV inhibitor
COc1cccc(N2CCN(C(=O)c3ccc(Cn4c(=O)[nH]c5cc(OC)c(OC)cc5c4=O)cc3)CC2)c1	-18%	-9	-26%	-4%[46.1 µM]	?	.
COc1ccc(-c2sc(Nc3ccccc3)n[n+]2-c2ccccc2)cc1Br	-4%	?	-18%	.	.	6%
O=C(CSc1nc2c([nH]c3ccccc32)c(=O)n1-c1ccccc1)NCc1ccc(F)cc1	3%	-29	3%	?	.	.
CCOC(=O)c1nc(Nc2cc(Cl)ccc2OC)c2ccccc2n1	.	-70*	.	.	.	13µM*
O=C1CN(C(=O)c2ccc(S(=O)(=O)N3CCCC3)cc2)C(c2ccccc2)c2cc(Cl)ccc2N1 (stereo not given)	-11%	-14	-19%	?	1%[46.1 µM]	.
CN(C)CCCN(Cc1ccccc1)C(=S)Nc1cccc(C(F)(F)F)c1	-15%	-38	-7%	?	?	11µM*
COc1ccc(CN2CCOc3ccc(CN4CCC(O)(c5cccnc5)CC4)cc3C2)cc1OC	-18%	.	-19%	.	.	.
CCSc1ncnc2nc[nH]c12	-5%	.	-20%	.	.	.
COC(=O)Cc1c(CSc2ccccc2)oc2ccc(O)c(CN(C)C)c12	-17%	?	-19%	-23%[46.1 µM]	0%[46.1 µM]	?
CCN1C(=C(C#N)C#N)C=Cc2cc(C)ccc21	-9%	-21	i	7%[46.1 µM]	-17%[46.1 µM]	-10%
CCCCNC(=O)c1nc2ccccc2nc1-c1cccc(OC(F)(F)F)c1	.	50	.	.	.	.
O=C(c1ccc(F)cc1)N1CC(=O)N2[C@@H](CO)[C@@H](c3ccc(Br)cc3)[C@@H]2C1	.	-1	.	.	.	.
Cc1[nH]nc2c1C1(C(=O)N(Cc3ccc(Cl)cc3)c3ccccc31)C(C#N)=C(N)O2 (stereo not given)	-20%	-70*	-14%	-15%	-24%	-7%
Cc1cc(Br)cc2c1N(Cc1ccccc1OC(C)C)C(=O)C2=O	-17%	-88*	i	?	?	.
CC(=O)c1ccc2cccc3c2c1N=CN3C	-8%	-63*	-15%	-1%	5%	-10%
N/C(=N\OC(=O)c1ccc2ccccc2c1)c1ccccn1	-9%	-83*	-10%	?	?	6%
COc1ccc(C=NNC(=S)NN=Cc2ccc(OC)c(OC)c2)cc1OC	-5%	-102*	-24%	?	?	-21%
COc1ccccc1CNC(=O)C1(c2cccs2)CCOCC1	6%	1	-8%	2%[46.1 µM]	.	.
CC1CCCN(c2ncnc3c2cnn3-c2ccc(Cl)cc2)C1 (stereo not given)	-5%	-98*	i	.	.	-2%
CCOC(=O)c1c(C)[nH]c(C)c1S(=O)(=O)N1CCCC(C(=O)N2CCN(c3cccc(C)c3C)CC2)C1 (stereo not given)	-17%	13	-27%	11µM*	.	.
CCCOc1ccc(CNC(=O)c2ccc(C)c(-n3c(C)nc4cccnc43)c2)cc1	-7%	0	-3%	?	.	.
COc1cc2c(cc1NC(=O)CSc1nnc(COc3ccc(Cl)cc3)n1C)oc1ccccc12	.	39	.	-5%	?	6.3µM*

Bioassay records (PubChem BioAssay)
